# Laboratory results: a collection of fitness landscapes (doi:10.1038/s41467-024-54723-y)
# Whole data set: some 18,000 sequences, median “TetR repression strength (sort-seq, GFP reporter)” near 0.23, cut for the highest 2% near 0.68. The full list was thinned out, with the highest values kept by preference.
# Biological target: TetR (class B, Tn10) (UniProt P04483)
# Test: TetR repression strength (sort-seq, GFP reporter) (relative to tetO2 = 1); higher = stronger repression
# Details: E. coli
# Summary of the method: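 E. coli SIG10-MAX carried a low-copy plasmid library with eight randomized operator positions between a constitutive promoter and sfGFP, with TetR constitutively expressed. Cells grew 5 h at 37 °C in LB with 50 µg/mL chloramphenicol, then 10^6 cells were FACS-sorted into 13 fluorescence bins, each Illumina-sequenced. Repression strength is the top bin index plus one minus the read-weighted mean bin, divided by the wild-type operator value. Three independent transformations; variants with ≥30 reads in all replicates and CV ≤0.5 were averaged.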
# TetR (class B, Tn10), sequence (P04483 whole entry): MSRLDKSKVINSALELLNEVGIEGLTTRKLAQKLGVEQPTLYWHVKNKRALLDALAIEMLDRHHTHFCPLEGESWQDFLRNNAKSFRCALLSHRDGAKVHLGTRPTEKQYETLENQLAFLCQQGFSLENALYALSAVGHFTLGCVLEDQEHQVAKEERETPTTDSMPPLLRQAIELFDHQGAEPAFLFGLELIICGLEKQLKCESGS
row,Sequence,TetR repression strength
1,TCCCACATAGTTTAAGAGA,0.187
2,TCCCTTAAAGTACTCGAGA,1.16
3,TCCCAGCAAGTGTGTGAGA,0.1
4,TCCCCACTAGTACGTGAGA,0.363
5,TCCCGCCAAGTAAAAGAGA,0.298
6,TCCCGTGCAGTGATTGAGA,0.165
7,TCCCCGCCAGTTGGCGAGA,0.16
8,TCCCACATAGTAAGTGAGA,0.207
9,TCCCCCACAGTGTAAGAGA,0.183
10,TCCCTTTTAGTGCCTGAGA,0.325
11,TCCCGGAAAGTCTGGGAGA,0.153
12,TCCCCAGTAGTTTGCGAGA,0.202
13,TCCCTTGGAGTCGTTGAGA,0.304
14,TCCCGGTTAGTCGTTGAGA,0.225
15,TCCCTTCTAGTCCTCGAGA,0.421
16,TCCCTATTAGTGGTGGAGA,0.0415
17,TCCCTAGCAGTGATCGAGA,0.659
18,TCCCTGTCAGTTATAGAGA,0.649
19,TCCCGTACAGTGGGGGAGA,0.145
20,TCCCGCGTAGTGTACGAGA,0.108
21,TCCCGATAAGTAGCGGAGA,0.234
22,TCCCGCGGAGTGGTTGAGA,0.768
23,TCCCATGCAGTTGGGGAGA,0.216
24,TCCCGTCGAGTTAGTGAGA,0.366
25,TCCCGGCGAGTAGACGAGA,1.03
26,TCCCACTTAGTTGCTGAGA,0.19

row,Sequence,TetR repression strength
1,TCCCGGCTAGTCACTGAGA,0.256
2,TCCCGTTGAGTCGGCGAGA,0.157
3,TCCCGGTTAGTCTTGGAGA,0.317
4,TCCCGAGTAGTGGCTGAGA,0.311
5,TCCCTATTAGTGCTAGAGA,0.466
6,TCCCTATCAGTAATTGAGA,0.787
7,TCCCAGGCAGTTGACGAGA,0.698
8,TCCCAGGTAGTCGGCGAGA,0.113
9,TCCCCGCAAGTTGTTGAGA,0.198
10,TCCCGTGGAGTACTAGAGA,0.229
11,TCCCCAGGAGTGTCTGAGA,0.273
12,TCCCTTGGAGTCATGGAGA,0.307
13,TCCCGTCTAGTGAAGGAGA,0.315
14,TCCCTACCAGTGCAAGAGA,0.199
15,TCCCCGGGAGTGGGCGAGA,0.993
16,TCCCTATCAGTTATAGAGA,0.809
17,TCCCGCTCAGTGTCAGAGA,0.244
18,TCCCTCGAAGTGGGGGAGA,0.0994
19,TCCCTTTCAGTTTTGGAGA,0.151
20,TCCCTGATAGTTCGAGAGA,0.244
21,TCCCCAGAAGTGATTGAGA,1.1
22,TCCCACCGAGTACGGGAGA,0.135
23,TCCCGAGGAGTTAACGAGA,0.535
24,TCCCGGACAGTCATCGAGA,0.216
25,TCCCTGGAAGTGGGGGAGA,0.208
26,TCCCGTCTAGTTTCCGAGA,0.169

row,Sequence,TetR repression strength
1,TCCCCCTGAGTTTATGAGA,0.265
2,TCCCTAGCAGTTGTAGAGA,0.509
3,TCCCGTCGAGTGCCGGAGA,0.363
4,TCCCTATCAGTGCCGGAGA,1.06
5,TCCCTCGTAGTCTGCGAGA,0.447
6,TCCCTTTTAGTATACGAGA,0.242
7,TCCCTTGCAGTTAACGAGA,0.104
8,TCCCCAGCAGTGATGGAGA,0.2
9,TCCCACTCAGTGAGAGAGA,0.514
10,TCCCGGCCAGTTGTTGAGA,0.199
11,TCCCTGTGAGTTCGGGAGA,0.369
12,TCCCTATCAGTGGCCGAGA,0.724
13,TCCCTTTGAGTAAGTGAGA,1.15
14,TCCCATGGAGTATGAGAGA,0.417
15,TCCCTTATAGTAGGCGAGA,0.0601
16,TCCCAGTCAGTGATCGAGA,0.322
17,TCCCTGAGAGTGCTGGAGA,0.564
18,TCCCTAGTAGTGATCGAGA,0.37
19,TCCCTCAGAGTGATAGAGA,0.342
20,TCCCGGGTAGTGGTGGAGA,0.277
21,TCCCAATGAGTAGGGGAGA,0.0811
22,TCCCTGTAAGTCGTGGAGA,0.309
23,TCCCGGCCAGTCTGCGAGA,0.967
24,TCCCGTTAAGTGCTAGAGA,0.685
25,TCCCCCCGAGTGCTGGAGA,0.344
26,TCCCTGCTAGTGATCGAGA,0.745

row,Sequence,TetR repression strength
1,TCCCTGCCAGTGATAGAGA,0.646
2,TCCCCAAAAGTGGGGGAGA,0.196
3,TCCCACTTAGTTGGGGAGA,0.201
4,TCCCGGGCAGTCTGAGAGA,0.179
5,TCCCCACAAGTGGATGAGA,1.22
6,TCCCTACCAGTGATTGAGA,0.511
7,TCCCCGCCAGTCTAGGAGA,0.681
8,TCCCATCTAGTGTGGGAGA,1.06
9,TCCCCCGCAGTCCCTGAGA,0.333
10,TCCCTATCAGTGGCGGAGA,0.715
11,TCCCACGAAGTAGGGGAGA,0.104
12,TCCCCTAGAGTGCGCGAGA,0.901
13,TCCCGTCGAGTTTGAGAGA,0.274
14,TCCCGATAAGTGAGTGAGA,0.375
15,TCCCCTCCAGTGGGGGAGA,0.225
16,TCCCTAACAGTGATGGAGA,0.278
17,TCCCGGGCAGTGATAGAGA,0.571
18,TCCCGAGCAGTGATGGAGA,0.371
19,TCCCGCCTAGTCACTGAGA,0.682
20,TCCCGGACAGTTGGTGAGA,0.421
21,TCCCGCTAAGTTTCTGAGA,0.393
22,TCCCTATCAGTGATAGAGA,1
23,TCCCTATCAGTGAATGAGA,0.781
24,TCCCGTCTAGTGTTAGAGA,0.851
25,TCCCACCAAGTGGGTGAGA,0.139
26,TCCCCCACAGTTATAGAGA,0.524

row,Sequence,TetR repression strength
1,TCCCTATGAGTGATAGAGA,0.765
2,TCCCTCTAAGTAATAGAGA,0.472
3,TCCCTATAAGTGAGGGAGA,0.237
4,TCCCCCATAGTTAGGGAGA,0
5,TCCCCATTAGTATTCGAGA,0.24
6,TCCCTAAGAGTGCTGGAGA,0.768
7,TCCCGCGCAGTGTAAGAGA,0.222
8,TCCCAATGAGTGATAGAGA,0.685
9,TCCCGAACAGTGGGGGAGA,0.367
10,TCCCGAGAAGTGCCTGAGA,0.178
11,TCCCGCTGAGTTTTTGAGA,0.307
12,TCCCTATCAGTCGCCGAGA,0.455
13,TCCCGCAAAGTGAATGAGA,0.207
14,TCCCCATCAGTGAGCGAGA,0.19
15,TCCCAGACAGTCATTGAGA,0.375
16,TCCCGCAGAGTTGGCGAGA,0.186
17,TCCCGATGAGTTGCTGAGA,0.124
18,TCCCTGGAAGTGTTCGAGA,0.277
19,TCCCTGCGAGTGGTGGAGA,0.112
20,TCCCTCGCAGTGGATGAGA,0.323
21,TCCCCAGTAGTCGCTGAGA,0.311
22,TCCCGGGTAGTGACGGAGA,0.181
23,TCCCAACCAGTCATGGAGA,0.159
24,TCCCCTTAAGTGTATGAGA,0.348
25,TCCCGTCTAGTTAGAGAGA,0.224
26,TCCCGCGAAGTTGTTGAGA,0.112
